From PubChem BioAssay (NCATS) come the findings set out here.

Holding throughout (assay): Cytotoxic Profiling of Annotated Libraries Using Quantitative High-Throughput Screening (AID 1296008); further: nearly all actives have a fitted effect of over 60% in size
Holding throughout (conditions): Five cell lines viability, CellTiter-Glo ATP luminescence, 48-72 h; max response: active compounds read low
In general terms: In ATP-based viability assays light output follows the ATP content of the culture.

One experiment concerns CRL-7250. The method, boiled down: (§1)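 Cytotoxicity was measured as CellTiter-Glo ATP luminescence, read after 10 min at room temperature. Compound treatment of the cells lasted 48 or 72 hr at 37 degrees Celsius in a qHTS format.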
A further experiment concerns HEK293. Summed up: as §1
Another experiment deals with HaCat. The method, boiled down: as §1
A further experiment has as its system KB-3-1. The method, boiled down: as §1
Another experiment has as its system NIH3T3. Summed up:
as §1

Inconclusive results are not listed. A number with no mark means an inactive call. The source made the active and inactive calls. The call rests on the fitted dose curve; in most records, active means well fitted inhibition curve with a large enough effect; inconclusive means small, poorly fitted or top-dose-only effect; inactive means flat fitted curve, though single readings scatter.
On the % scale 0 is the no-effect control and ±100 the full control effect; potency means the concentration at half of the fitted maximal effect.

For `CCc1cc(CN2CC(C(=O)O)C2)sc1-c1noc(-c2ccc(Oc3ccccc3)cc2)n1`, the max response is -28.8% in the experiment with CRL-7250; -73% with HEK293; -26.8% in the experiment on HaCat; -20.8% in the experiment on KB-3-1; -43% in the experiment with NIH3T3.
Turning to `O=C(O)CC1CCC(c2ccc(-c3ccc4nc(C(=O)NCc5ccc(OC(F)(F)F)cc5)cn4c3)cc2)CC1` (stereo not given), the max response in the experiment with CRL-7250 was 4.28%; in the experiment on HEK293, -9.35%; in the experiment with HaCat it was -3.96%; in the experiment with KB-3-1, -0.0408%; in the experiment on NIH3T3 it was -0.598%.
`C=C1C[C@]23C[C@H]1CC[C@H]2[C@@]1(C)CCC[C@@]2(C)C(=O)O[C@@H]([C@@H]3O)[C@@H]12`: the max response was -15.4% with CRL-7250, -8.12% in the experiment with HEK293, -2.64% with HaCat and -6.16% in the experiment on NIH3T3. For the same compound, the call in the experiment with KB-3-1 was inactive.
With `CCOCc1nc2c(N)nc3ccccc3c2n1CC(C)(C)O`, the max response in the experiment on CRL-7250 was -6.16%; in the experiment with HEK293, -5.94%; in the experiment on HaCat, 3.85%; with KB-3-1, -7.57%; in the experiment on NIH3T3, -2.04%.
For the compound `CC1(C)CC[C@]2(C(=O)O[C@@H]3O[C@H](CO)[C@@H](O)[C@H](O)[C@H]3O)CC[C@]3(C)C(=CCC4[C@@]5(C)C[C@@H](O)[C@H](O)[C@](C)(C(=O)O)C5CC[C@]43C)C2C1O` (stereo not given in full), the max response in the experiment with CRL-7250 is 2.5%; in the experiment with HEK293 it was -1.42%; in the experiment on HaCat it was 1.77%; in the experiment on KB-3-1, -4.21%; in the experiment on NIH3T3, -9.14%.
Regarding `CC12CCC3c4ccc(O)cc4CCC3C1CC(OC1OC(C(=O)O)C(O)C(O)C1O)C2O` (stereo not given), the max response is -23.2% with CRL-7250, 4.04% in the experiment on HEK293, -15% in the experiment with HaCat and 4.17% in the experiment on NIH3T3. The call in the experiment with KB-3-1 was inactive.
The like results for `CC1CC[C@]2(C(=O)O)CC[C@]3(C(=O)O)C(=CCC4[C@@]5(C)CC[C@H](OC6OC(C)C(O)C(OC7OC(CO)C(O)C(O)C7O)C6O)C(C)(C)C5CC[C@]43C)C2C1C` (stereo not given in full) were, in that order, -0.92%, -0.0822%, -2.82%, 2.41% and “inactive”.
As for `C/C1=C\C[C@]2(C)C(=O)C(O)=C([C@H](C)CO)[C@H]2C/C=C(\C)[C@@H](O)CC/C(C)=C/CC1`, the max response was 3.52% in the experiment with CRL-7250; 2.1% with HEK293; 0.087% in the experiment on HaCat; 0.384% with KB-3-1; -2.65% with NIH3T3.
In the case of `Cc1ccc(S(=O)(=O)Cc2nc(-c3ccc(C(=O)NCc4cccnc4)cc3)oc2C)cc1`, the Potency with CRL-7250 was 65.1 nM (active); in the experiment with HEK293, 6.5 nM (active); in the experiment with HaCat, 146 nM (active); in the experiment with KB-3-1, 8.2 nM (active); in the experiment with NIH3T3, 73.1 nM (active).
For the compound `COc1cc2c(cc1O)[C@H](c1ccc(O[C@@H]3O[C@H](CO)[C@@H](O)[C@H](O)[C@H]3O)c(OC)c1)[C@@H](CO)[C@](O)(CO)C2`, the max response was 4.77% in the experiment on CRL-7250, 2.27% in the experiment on HEK293, -2.06% in the experiment with HaCat and 2.92% in the experiment with NIH3T3. For the same compound, the call in the experiment with KB-3-1 was inactive.
In the case of `CC(NC(=O)CCc1nc2ccccc2c(=O)[nH]1)c1ccccc1` (stereo not given), the max response in the experiment with CRL-7250 is -18.4%; with HEK293, -0.47%; in the experiment on HaCat it was -2.07%; in the experiment with KB-3-1 it was -4.27%; with NIH3T3, 2.87%.
Consider `O=C(NOCC(O)CO)c1ccc(F)c(F)c1Nc1ccc(I)cc1F` (stereo not given), for which the Potency in the experiment on CRL-7250 was 4610 nM (active); in the experiment with NIH3T3, 1840 nM (active). Moreover, the max response is 2.15% in the experiment on HEK293 and -79.3% with HaCat. Also, the result in the experiment on KB-3-1 was inactive.
For `CC(O)CO[C@@H]1O[C@H](CO)[C@@H](O)[C@H](O)[C@H]1O` (stereo not given in full), the max response with CRL-7250 is -3.19%; in the experiment on HEK293, -61.7%; in the experiment on HaCat it was -15.1%; in the experiment with NIH3T3 it was 0.151%. Also, in the experiment with KB-3-1, the outcome was inactive.
As for `O=C(O[C@H]1[C@@H]2C[C@@H]3OC[C@](O)([C@@H]1Cl)[C@H]2C(O[C@@H]1O[C@H](CO)[C@@H](O)[C@H](O)[C@H]1O)O3)c1ccc(O)c(O)c1` (stereo not given in full), the max response with CRL-7250 is -7.93%; with HEK293 it was -2.09%; with HaCat, -10.7%; in the experiment on KB-3-1, 6.86%; in the experiment on NIH3T3 it was 3.52%.
`CC1(C)CCC2(C(=O)OC3OC(CO)C(O)C(O)C3O)CCC3(C)C(=CCC4C5(C)CCC(OC6OC(C(=O)O)C(OC7OC(CO)C(O)C(O)C7O)C(OC7OC(CO)C(O)C(O)C7O)C6O)C(C)(C)C5CCC43C)C2C1` (stereo not given): the max response with CRL-7250 is 3.03%; in the experiment on HEK293, 4.12%; in the experiment with HaCat, 0.399%; in the experiment with KB-3-1, 6.58%; with NIH3T3 it was -0.359%.
The like results for `O=C(NCc1cccc(O)c1)c1cc2cc(F)ccc2[nH]1` were, in that order, 3.57%, -13.7%, -7.37%, -5.86% and -0.959%.
In the same order, the values of `O=C(O)Cc1ccc2oc(-c3ccc(NC(=O)/C=C/c4ccc(Br)cc4)c(F)c3)nc2c1` are 4.13%, -7.74%, 2.81%, 0.378% and 1.97%.
On to `CC1=CC(=O)C(=C(C)C)CC2C1CCC2(C)O` (stereo not given), for which the max response in the experiment with CRL-7250 is -11.2%; in the experiment on HEK293, 4.65%; with HaCat it was -1.27%; with KB-3-1, 8.27%; with NIH3T3, -2.64%.
Regarding `COc1ccc(-c2ccc(-c3cn(C(=O)N4CCCCC4c4ccccc4)nn3)cc2)cc1` (stereo not given), the result in the experiment with CRL-7250 was inactive. For the same compound, the max response in the experiment with HEK293 was 1.03%; in the experiment with HaCat it was -8.43%; in the experiment on KB-3-1, -8.19%; in the experiment with NIH3T3, 1.57%.
